Hits are enriched below; roughly 19% of the tested compounds scored in any of these assays.
HepG2 viability – HepG2 cytotoxicity, counter-screen for TGF-b inhibitors; HepG2 CAGA-GFP viability, ATP luminescence, 18 h; Potency, µM (top dose mostly 46.1 µM), hits mostly cytotoxic; 410,000 compounds, 0.76% hits; AID 588856
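CellTiter-Glo luminescence gave cytotoxicity after 18 hours at 37 degrees C. The cells were HepG2 CAGA-GFP in 1% FBS DMEM, stimulated with 500 pg/mL TGF-beta after compound addition. %Activity was normalised to no-cell wells (complete cell-killing) and DMSO (no toxicity), and curves were fitted and classified.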
DT40 TDP1 CPT – DT40-hTDP1 cell growth loss with CPT; chicken DT40 Tdp1-/-;hTDP1 cells + 20 nM CPT, ATP luminescence, 48 h; Potency, µM (doses to about 46.2 µM), actives largely listed as inhibitors; 420,000 compounds, 12% hits; AID 686979; further: nearly all actives have a fitted effect of over 55% in size
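Chicken DT40 Tdp1-/- cells complemented with human TDP1, 400 cells/well, exposed to compounds plus 20 nM camptothecin for at least 48 h at 37 C; viability read as ATP content by CellTiter-Glo luminescence.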
IL-1B inflam inh – inflammasome signaling inhibition, IL-1 beta readout; 360,000 compounds, 4.7% hits; activity change, % at 57.5 µM; AID 743279; THP-1 LPS/ATP IL-1B secretion, AlphaLISA, 16 h; hits give low values; in the data active means activity change below about -50%; inconclusive means mostly about -30% to -49%
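Secreted IL-1B measured by AlphaLISA bead assay after 16 h compound exposure of THP-1 cells; compounds (final up to 57.5 uM) added 1 h before LPS (250 ng/mL) and ATP (1.25 mM) stimulation; lower signal means less secretion.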
TDP1 cell noCPT – qHTS for Inhibitors of human tyrosyl-DNA phosphodiesterase 1 (TDP1): qHTS in cells in absence of CPT. 420,000 compounds, 15% hits. Potency, µM (highest dose often 46.2 µM), actives largely listed as inhibitors. DT40 Tdp1-/- hTDP1 cells, no CPT, ATP luminescence, 48 h. AID 686978, 2013; further: nearly all actives have a fitted effect of over 55% in size
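Chicken DT40 Tdp1-/- cells complemented with human TDP1, screened without camptothecin (DMSO vehicle only), 400 cells/well. Compounds pin-transferred, cells incubated at 37 °C for at least 48 hr. Growth read as ATP-dependent luminescence (CellTiter-Glo, 30 min at RT).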
ASM inhibitor – inhibitors of human secretory acid sphingomyelinase; P17405; 340,000 compounds, 0.006% hits; Potency, µM (highest dose often 57.5 µM), most hits filed as inhibitors; AID 504937; placental ASM, HMU-PC fluorogenic substrate, 60 min
Target sequence (P17405 47-631 limits assumed): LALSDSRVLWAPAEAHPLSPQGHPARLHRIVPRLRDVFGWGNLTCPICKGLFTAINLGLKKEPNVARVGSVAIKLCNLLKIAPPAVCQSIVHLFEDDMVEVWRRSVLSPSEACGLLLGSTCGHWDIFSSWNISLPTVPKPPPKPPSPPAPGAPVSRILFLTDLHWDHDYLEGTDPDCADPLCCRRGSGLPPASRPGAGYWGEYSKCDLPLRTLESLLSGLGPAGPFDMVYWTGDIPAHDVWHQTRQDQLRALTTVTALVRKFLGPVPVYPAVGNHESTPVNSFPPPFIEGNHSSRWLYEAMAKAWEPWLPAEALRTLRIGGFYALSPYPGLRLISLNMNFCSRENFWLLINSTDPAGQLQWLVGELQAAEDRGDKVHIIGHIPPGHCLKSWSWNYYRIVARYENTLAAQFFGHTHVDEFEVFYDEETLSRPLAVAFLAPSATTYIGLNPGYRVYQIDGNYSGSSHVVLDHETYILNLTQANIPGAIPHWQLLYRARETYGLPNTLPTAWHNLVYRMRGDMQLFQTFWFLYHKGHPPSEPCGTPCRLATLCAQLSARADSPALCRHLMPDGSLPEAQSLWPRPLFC
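Human placenta-derived ASM preincubated with compound 10 min at room temperature, then reacted with 9 uM (final) fluorogenic HMU-PC substrate for 60 min at 37 C. Stop solution raises pH to 10; fluorescence read at Ex 386/Em 447 nm.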
TGFb inhibitor – TGF-b pathway inhibition; HepG2 CAGA-GFP TGF-b/SMAD3 reporter, GFP fluorescence, 18 h; TGF-beta stimulated, 500 pg/mL final; Potency, µM (titrated, usually from 46.1 µM), most hits filed as inhibitors; 410,000 compounds, 1.2% hits; AID 588855; further: nearly all actives have a fitted effect of over 65% in size
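Cell-based qHTS in HEPG2 carrying a CAGA-GFP Smad reporter; compounds added before 500 pg/mL final TGF-beta, 18 h incubation at 37 degrees C, GFP fluorescence quantified per cell by imaging cytometry.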
A number is an active result; i = inactive; ? = inconclusive; nt = no result given; [ ] = another dose, or the depositor's remark. Unless noted, the call rests on the fitted dose curve; in most records, active means well fitted curve in the direction sought with a large enough effect; inconclusive means small, poorly fitted or top-dose-only effect, or another doubt; inactive means no such curve, though single readings can be large; an effect the other way counts as inactive or inconclusive.

SMILES	HepG2 viability	DT40 TDP1 CPT	IL-1B inflam inh	TDP1 cell noCPT	ASM inhibitor	TGFb inhibitor
O=C(NCCc1ccccc1)c1c[nH]c2ccccc2c1=O	i	i	i	?	nt	i
CN(C)c1ccc(/C=N/NC(=O)c2ccccc2)cc1	i	?	i	?	i	i
COc1cccc(NC(=O)CN(Cc2ccccc2)S(=O)(=O)c2ccc3nc(C)sc3c2)c1	i	?	nt	25.9µM	nt	?
O=C(CCOc1ccccc1F)N1CCN(c2ccccc2O)CC1	i	?	i	16µM	i	i
CC1(c2ccc(Cl)c(Cl)c2)NC(=S)N2C1NC(=S)N2c1ccccc1 (configuration not stated)	i	i	-73	?	?	i
COc1cccc(CNC(=O)CN2C(=O)N(c3ccc(C)cc3C)S(=O)(=O)c3ccccc32)c1OC	i	?	nt	21µM	nt	?
Cc1cccc(-c2cc(NC=O)c3ncc(-c4cccc(C(=O)N(C)C)c4)n3c2)c1	i	?	i	16µM	nt	?
COc1ccc(CCNC(=O)c2nc(SCc3ccccc3F)ncc2Cl)cc1OC	i	18µM	nt	23µM	nt	?
CCOc1ccc2nc(Cl)c(C3CC(c4ccc(OC)cc4)=NN3S(C)(=O)=O)cc2c1 (configuration not stated)	i	8.2µM	nt	16.4µM	nt	i
CC1CCN(c2ccccc2NC(=O)c2cc([N+](=O)[O-])ccc2N2CCOCC2)CC1	i	?	i	16µM	i	i
CN(C(=O)COC(=O)CCC(=O)c1ccc(Cl)cc1)c1c(N)n(Cc2ccccc2)c(=O)[nH]c1=O	i	i	i	18.4µM	i	i
CCN(CC)C(=O)[C@H]1CC(CC(=O)NCc2ccco2)C(=O)N2CCc3c([nH]c4ccc(OC)cc34)[C@]12C (some centres not stated)	i	i	i	i	i	i
Cc1cccc(NC(=O)CSC2=Nc3ccccc3C3=NC(CC(=O)NCc4cccs4)C(=O)N23)c1 (configuration not stated)	i	?	nt	?	nt	i
CN(c1ccc(C(=O)Nc2cccnc2)cc1)S(=O)(=O)c1ccc(Cl)cc1	i	?	i	?	i	i
O=C(Nc1ccc(F)cc1F)C(Cc1ccccc1)N1Cc2ccccc2C1=O (configuration not stated)	i	?	nt	i	nt	i
CNC(=O)Cn1c(=O)c2cccn2c2ccc(F)cc21	i	i	nt	i	nt	i
CCOc1ccccc1NC(=O)c1cccc(S(=O)(=O)N(Cc2ccccc2)c2ccccc2OC)c1	i	20.6µM	i	16.4µM	i	i
O=S(=O)(Nc1nc2ccccc2nc1Cl)c1ccc(Br)cc1	i	?	i	?	i	13µM
Cc1ccc(-n2c(SCC(=O)N/N=C/c3ccccc3C(=O)O)nnc2-c2ccccc2)cc1	i	i	i	i	i	i
Cc1cc(C)c2nc(N(Cc3cccnc3)C(=O)c3cccs3)sc2c1	i	?	nt	?	nt	i
O=C(O)/C=C/C(=O)Nc1ccc(Oc2ccccc2)cc1	i	i	nt	i	i	i
COC(=O)C1=CN(Cc2ccc(C)cc2)C=C(C(=O)OC)C1c1cc(OC)c(OC)c(OC)c1	i	16.4µM	i	?	i	i
CCc1nc2ccccc2c(C(=O)O)c1C	i	i	i	i	i	i
O=C(O)C1(Nc2ccc(Cl)cc2)CCCC1	i	i	i	i	i	i
CCOCCCNC(=O)C(c1ccccc1)N(Cc1ccc2c(c1)OCO2)C(=O)c1ccc(NC(C)=O)cc1 (configuration not stated)	i	?	nt	i	nt	i
SMILES	HepG2 viability	DT40 TDP1 CPT	IL-1B inflam inh	TDP1 cell noCPT	ASM inhibitor	TGFb inhibitor
CC1CN(C(=O)Cn2cc(S(=O)(=O)CC(=O)N3CCOCC3)c3ccccc32)CC(C)O1 (configuration not stated)	i	i	i	i	i	i
CCCCCCCCCCOC(=O)NC1CCS(=O)(=O)C1 (configuration not stated)	i	?	i	20.6µM	i	i
CCN(CC)S(=O)(=O)c1ccc(N2CCOCC2)c(NC(=O)c2ccc3ccccc3c2)c1	i	?	i	21µM	i	i
Cc1nn(-c2ccccc2)nc1C(=O)Nc1ccc2c(c1)OCCO2	i	i	?	i	i	i
O=C(Nc1ccc(N2CCCC2)cc1)c1cccc(Cl)c1Cl	i	?	i	16µM	i	i
Cc1cc2nc(C)n(CCCN)c2cc1C	i	23.1µM	i	18.4µM	i	i
Cc1cccn2c(=O)c(C(=O)NCc3ccc(F)cc3)c(O)nc12	i	?	nt	?	nt	i
Cc1ccc(-c2noc(CN(C(=O)COc3cc(C)cc(C)c3C)C(C)C)n2)cc1	i	23µM	nt	?	nt	?
COc1ccc(N(CC(C)C)S(=O)(=O)c2nnc(NC(=O)CC(C)C)s2)cc1	i	3.7µM	i	?	i	i
Cc1ncc(CCl)c2c1OC(C)(C)OC2	i	?	i	23µM	i	i
COc1ccccc1C1CN(CC(=O)NCC2OCCc3ccccc32)Cc2ccccc2O1 (configuration not stated)	nt	i[9.04 µM]	nt	i	nt	nt
O=S(=O)(Nc1cccc(-c2ccc(N3CCOCC3)nn2)c1)c1ccccc1C(F)(F)F	i	i	nt	?	nt	i
CCc1cc2c(cc3c(=O)n(CC(=O)NCc4cc(Br)ccc4OC)ncn32)s1	i	i	nt	?	nt	i
COc1ccc(S(=O)(=O)NCC(c2ccco2)N2CCc3ccccc32)cc1 (configuration not stated)	i	?	i	15µM	i	?
CCC(=O)N1CCc2cc(S(=O)(=O)CCC(=O)NCCc3ccc(S(N)(=O)=O)cc3)ccc21	i	i	i	i	i	i
CC(=O)c1cccc(NC(=O)Nc2cccs2)c1	i	16µM	i	?	i	i
CC(C)CN(C(=O)COC(=O)CCSc1ccc(F)cc1)c1c(N)n(Cc2ccccc2)c(=O)[nH]c1=O	i	i	i	?	i	i
O=S(=O)(Nc1cnc2ccccc2c1)N1CCCCCC1	i	20.6µM	i	13µM	i	i
CC(C)Cc1nc(N2CCN(C(=O)c3ccco3)CC2)c(C#N)c2c1CCCC2	i	23µM	i	?	i	?
O=C(O)c1ccccc1OCc1nc2ccccc2s1	i	i	i	i	i[11.5 µM]	i
COC(=O)c1cn(C(=O)c2cccc(Br)c2)c2ccccc12	i	i	i	i	i	i
CCOC(=O)[C@]12CCC=C1N(Cc1ccc(Cl)cc1Cl)C(=O)[C@H](CC(=O)NCCCN1CCCC1=O)C2	nt	18µM	i	?	nt	nt

Compound activity: PubChem, National Center for Advancing Translational Sciences (NCATS)
